TGFb inhibitor: TGF-b pathway inhibition. HepG2 CAGA-GFP TGF-b/SMAD3 reporter, GFP fluorescence, 18 h; TGF-beta stimulated, 500 pg/mL final. Potency, µM (titrated, usually from 46.1 µM), without a hit: top-dose activity, negative = inhibition, actives largely listed as inhibitors. actives 1.2% (n = 410,000); note: % is set by controls: 0 for no effect and ±100 for the full control effect; nearly all actives have a fitted effect of over 65% in size
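HEPG2 CAGA-GFP cells (1000/well, DMEM with 1% FBS) were pre-incubated 2 h at 37 degrees C, given compound by pin tool, then stimulated with TGF-beta at 500 pg/mL final for 18 h before per-cell GFP fluorescence imaging.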
ATXN2 expr inh: inhibitors of ATXN2 expression. HEK-293 ATXN2-luciferase reporter, luminescence, 24 h. Potency, µM (top dose mostly 57 µM), without a hit: top-dose activity change, negative = inhibition, actives largely listed as inhibitors. actives 0.72% (n = 360,000). AID 1745845; note: % is set by controls: 0 for no effect and ±100 for the full control effect; nearly all actives have a fitted effect of over 55% in size
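qHTS (up to 57 uM final) was run with 24 h compound exposure of reporter cells at 37 °C. Each well was multiplexed: SteadyGlo luminescence measured ATXN2-luciferase expression after a fluorogenic Gly-Phe-AFC viability readout (25 uM final).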
HepG2 tox: counter-screen for TGF-b inhibitors: cytotoxicity in HepG2 cells | HepG2 CAGA-GFP viability, ATP luminescence, 18 h | Potency, µM (top dose mostly 46.1 µM), without a hit: top-dose activity change, negative = cytotoxicity, actives largely listed as cytotoxic | actives 0.76% (n = 410,000) | AID 588856
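CellTiter-Glo luminescence gave cytotoxicity after 18 hours at 37 degrees C. The cells were HepG2 CAGA-GFP in 1% FBS DMEM, stimulated with 500 pg/mL TGF-beta after compound addition. %Activity was normalised to no-cell wells (complete cell-killing) and DMSO (no toxicity), and curves were fitted and classified.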
TDP1 cell CPT: DT40-hTDP1 cell growth loss with CPT; chicken DT40 Tdp1-/-;hTDP1 cells + 20 nM CPT, ATP luminescence, 48 h; Potency, µM (top dose mostly 46.2 µM), for the others: at the highest dose activity change, negative = growth inhibition, hits mostly inhibitors; actives 12% (n = 420,000); note: % is set by controls: 0 for no effect and ±100 for the full control effect; nearly all actives have a fitted effect of over 55% in size
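Chicken DT40 Tdp1-/- cells stably complemented with human TDP1 were seeded at 400 cells/well in medium containing 20 nM camptothecin, exposed to pin-transferred compounds, and grown at 37 °C for at least 48 hr. Viability was read as ATP luminescence.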
S2 tox: viability counter-screen for ATXN expression inhibitors | actives 0.49% (n = 400,000) | Potency, µM (titrated, usually from 56.7 µM), usual class: cytotoxic | AID 651635 | S2 cells (HEK-293 line with an ATXN2-luciferase reporter) viability, CellTiter-Fluor protease fluorescence, 24 h; note: nearly all actives have a fitted effect of over 40% in size
TDP1 cell noCPT: qHTS for Inhibitors of human tyrosyl-DNA phosphodiesterase 1 (TDP1): qHTS in cells in absence of CPT. DT40 Tdp1-/- hTDP1 cells, no CPT, ATP luminescence, 48 h. Potency, µM (doses to about 46.2 µM), for inactives: at the top dose activity change, negative = growth inhibition, most hits filed as inhibitors. actives 15% (n = 420,000); note: % is set by controls: 0 for no effect and ±100 for the full control effect; nearly all actives have a fitted effect of over 55% in size
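Camptothecin absent (DMSO only). Human TDP1-complemented DT40 knockout cells, 400 cells/well, 37 °C for minimum 48 hr; ATP measured via CellTiter-Glo, 30 min dark incubation, luminescence.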
Starred values were filed as active, the others as inactive; i = inactive; ? = inconclusive; . = not tested or not shown; ! = a repeat was not active; [ ] = another dose, or the depositor's remark. The list is not random: actives were taken first. Their share in the collection is about 17%. Calls come from the whole dose curve; as a rule, active = well fitted curve in the direction sought with a large enough effect; inconclusive = small, poorly fitted or top-dose-only effect, or another doubt; inactive = no such curve, though single readings can be large; an effect the other way counts as inactive or inconclusive. Potency is the fitted concentration of half-maximal effect.

SMILES | TGFb inhibitor | ATXN2 expr inh | HepG2 tox | TDP1 cell CPT | S2 tox | TDP1 cell noCPT
CCc1nnc(NC(=O)CCC(=O)NCc2ccc(C)cc2)s1 | 17% | 4% | -45% | -10% | i | 1%
Cc1ccc(N(Cc2ccccc2)C(=O)c2cccc(S(=O)(=O)N3CCOCC3)c2)cc1 | 17% | -11% | -9% | ? | i | 21µM*
Cc1[nH]c2ccccc2c1Cc1nnc(SCCC#N)o1 | 5% | -7% | -26% | -17% | i | -20%
CC(=O)c1ccc(OCCCN2CCCCC2)cc1 | 0% | 12% | 0% | -6% | i | -2%
CCOc1ccc(NC(=O)CSc2ncc3c(n2)-c2cc(Cl)ccc2N(C)S3(=O)=O)cc1 | -1% | -2% | -9% | -27% | i | -19%
CCNC(=O)C1(C)CCCN(Cc2cccc3ccccc23)C1 (centres undefined) | 7% | -6% | -10% | ? | i | ?
Cc1cc(C(=O)C(C)OC(=O)c2ccc(NC(=O)CC#N)cc2)c(C)n1-c1ccccc1 (centres undefined) | 6% | ? | 16% | ? | i | 18µM*
COc1ccc(NC(C)=O)cc1NC(=O)c1ccc(C#N)cc1 | -21% | . | 2% | -5% | i | -13%
CCOC(=O)c1nnn(-c2ccccc2)c1C | 6% | 25% | -15% | -4% | i | -11%
Cn1nc(C(=O)N2CCN(S(=O)(=O)/C=C/c3ccccc3)CC2)c2ccccc2c1=O | -2% | -16% | 2% | 14% | i | ?
CC(=O)Nc1ccc(S(=O)(=O)c2cc(O)ccc2O)cc1 | 22% | 2% | 0% | -7% | i | -12%
O=C(CSc1nnnn1-c1ccccc1Cl)Nc1ccc2c(c1)OCCO2 | -3% | -10% | -7% | 16µM* | i | 21µM*
Cn1c(C(=O)OC(C(=O)NCC2CCCO2)c2cccnc2)cc2sccc21 (centres undefined) | 3% | . | -10% | -5% | i | -38%
COc1ccc(-n2cc(-c3ccccc3)c3c(NCCc4ccc(OC)c(OC)c4)ncnc32)cc1 | -30% | . | -31% | 23µM* | . | 21µM*
Cc1ccc(S(=O)(=O)Nc2ccc3c4c(cccc24)CC3)c(C)c1 | ? | -29% | -5% | 15µM* | i | 13µM*
COc1ccccc1C(=O)N1CCC(c2noc(-c3ccc(S(=O)(=O)N4CCCC4)cc3)n2)CC1 | -14% | . | -31% | 23µM* | . | 16µM*
Cc1cc(C)c(C(=O)CC(=O)c2ccccc2Cl)c(O)c1 | ? | ? | -23% | 16µM* | ? | 10µM*
CN(C)/C=C(/C#N)C(=O)c1cccc(Oc2ccc(C(C)(C)C)cc2)c1 | -11% | -11% | 1% | -26% | i | ?
Cc1cc(C)c2nc(N3CCC(C(=O)NCCCN4CC(C)CC(C)C4)CC3)sc2c1 (centres undefined) | -3% | -30%[11.3 µM] | 10% | ? | i | 23µM*
COc1ccc(S(=O)(=O)NCC(c2cccs2)S(=O)(=O)c2ccc(C)cc2)cc1F (centres undefined) | ? | . | -23% | ? | . | 16µM*
Cc1ccc(/C=C2\CC(C)CC3=C2NC(=S)NC3c2ccc(C)cc2)cc1 (centres undefined) | -58% | 29% | -7% | ? | i | 15µM*
Cc1nn(C)c(C(=O)Nc2ccc(Br)cc2F)c1Br | 9% | 24% | 0% | -1% | i | -23%
COc1ccc(Cl)cc1NC(=O)Cn1c(=O)n(CCCC(=O)NCCc2ccc(OC)c(OC)c2)c(=O)c2ccccc21 | ? | -3% | -57% | 15µM* | . | 8.2µM*
CCOc1ccc(C(=O)c2cn(Cc3ccc(OC)cc3)c3cc(OC)c(OC)cc3c2=O)cc1 | ? | ? | -28% | ? | ? | 18µM*
Cc1ccc(S(=O)(=O)N2[C@H](CC(=O)Oc3ccccc3)OC[C@@H]2C(C)C)cc1 | . | . | . | 13µM* | . | 13µM*
Cc1sc2nc(CN(Cc3cccs3)C(=O)C3CC3)[nH]c(=O)c2c1C | -2% | . | 1% | 16µM* | i | 9.2µM*
